Sampled rows, rich in hits. Any-hit rate of the full collection: about 13%.
ALDH1A1 block – qHTS Assay for Inhibitors of Aldehyde Dehydrogenase 1 (ALDH1A1); 220,000 tested, 7.3% active; Potency, µM (highest dose often 75.3 µM), most hits filed as inhibitors; Purified ALDH1A1, NADH fluorescence, propionaldehyde substrate; active means well fitted inhibition curve with a large enough effect, not every such curve was filed as active; inconclusive means small, poorly fitted or top-dose-only effect, or another doubt; inactive means no such curve, though single readings can be large or run the other way
Target sequence (P00352 whole entry, looked up): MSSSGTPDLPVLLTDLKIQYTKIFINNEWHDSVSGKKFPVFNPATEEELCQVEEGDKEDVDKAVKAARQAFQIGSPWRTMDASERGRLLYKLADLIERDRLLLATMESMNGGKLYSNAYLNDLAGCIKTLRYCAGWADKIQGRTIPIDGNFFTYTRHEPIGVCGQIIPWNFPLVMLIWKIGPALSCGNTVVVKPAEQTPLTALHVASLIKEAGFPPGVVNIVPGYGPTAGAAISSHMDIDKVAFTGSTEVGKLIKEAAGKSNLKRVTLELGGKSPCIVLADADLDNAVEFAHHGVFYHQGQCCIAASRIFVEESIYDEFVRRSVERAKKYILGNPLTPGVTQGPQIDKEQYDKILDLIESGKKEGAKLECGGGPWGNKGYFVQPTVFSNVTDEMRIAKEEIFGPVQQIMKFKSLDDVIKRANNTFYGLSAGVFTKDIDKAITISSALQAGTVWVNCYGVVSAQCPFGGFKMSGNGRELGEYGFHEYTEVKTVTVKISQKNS
miR-21 act – qHTS Assay for Modulators of miRNAs and/orActivators of miR-21; HeLa miR-21 FLuc reporter, luciferase, 48 h; 340,000 tested, under 10 active; Potency, µM (doses to about 38.3 µM), usual class: activators; AID 2288, 2010;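 further: miR-21 action dims this reporter so a rising signal means less miR-21 action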
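Compounds were titrated across several concentrations (up to approximately 40 uM) and incubated 48 hours with HeLa miR-21-FLuc reporter cells (miR-21 target sequence downstream of FLuc, endogenous miR-21). Readout was firefly luciferase luminescence after lytic detection reagent.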
G9a inh – qHTS Assay for Inhibitors of Histone Lysine Methyltransferase G9a; Histone-lysine N-methyltransferase EHMT2 (Homo sapiens), Q96KQ7; G9a H3K9 monomethylation, AlphaScreen, 2 h; Potency, µM (doses to about 102 µM), most hits filed as inhibitors; 350,000 tested, 8.8% active; AID 504332, 2011; further: nearly all actives have a fitted effect of over 75% in size
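G9a (20 nM) was preincubated 15 min with compound, then reacted 2 h at room temperature with 500 nM biotin-H3K9 peptide and 20 µM SAM. Monomethyl-H3K9 detected by AlphaScreen using anti-H3K9me1 antibody.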
LMNA splice mod – qHTS Assay for Modulators of Lamin A Splicing | Potency, µM (highest dose often 46.1 µM), usual class: inhibitors | AID 1487, 2009 | 200,000 tested, 0.01% active | HeLa LMNA splicing GFP/RFP minigene ratio, 48 h; active means well fitted inhibition curve with a large enough effect in the signal ratio, with a control signal flat, not every such curve was filed as active; inconclusive means small, poorly fitted or top-dose-only effect, or effect the other way, or a change in a side signal; the % refers to the signal ratio
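S3 HeLa stable clones carrying a lamin A-EGFP splicing minigene plus DsRed2 were seeded at 600 cells/well in Opti-MEM with 2% FBS, pin-dosed and incubated 48 h at 37°C. Acumen cytometry (488 nm) gave the GFP/RFP total-intensity ratio.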
Sfp inh – qHTS Assay for Inhibitors of Bacillus subtilis Sfp phosphopantetheinyl transferase (PPTase); 4'-phosphopantetheinyl transferase ffp (Bacillus subtilis), Q9F4F7; Biochemical Sfp PPTase activity, qHTS; Potency, µM, usual class: inhibitors; 310,000 tested, 3.5% active; AID 1490, 2009;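 further: the enzyme is Sfp with the accession as filed and its product quenches rhodamine fluorescence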
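With Hepes-Na pH 7.6 buffer containing 10 mM MgCl2, Sfp (15 nM) modified BHQ-2-YbbR (12.5 uM) using rhodamine-CoA (5 uM). Two reads 30 minutes apart at 525/598 nm yielded each well's rate.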
KDM4E inh – qHTS Assay for Inhibitors of Human Jumonji Domain Containing 2E (JMJD2E) | Lysine-specific demethylase 4E (Homo sapiens), B2RXH2 | JMJD2E catalytic domain, FDH-coupled NADH fluorescence (FDH is formaldehyde dehydrogenase) | Potency, µM (titrated, usually from 57.1 µM), hits mostly inhibitors | 230,000 tested, 1.6% active; active means well fitted inhibition curve with a large enough effect, not every such curve was filed as active; inconclusive means small, poorly fitted or top-dose-only effect, or another doubt; inactive means no such curve, though single readings can be large or run the other way; further: nearly all actives have a fitted effect of over 50% in size
Of the large screens only hits and unclear results are named; the others gave an inactive call. Unless noted, the call rests on the fitted dose curve; in most records, active means well fitted curve in the direction sought with a large enough effect; inconclusive means small, poorly fitted or top-dose-only effect, or another doubt; inactive means no such curve, though single readings can be large; an effect the other way counts as inactive or inconclusive.

Cc1sc2nc(COC(=O)CNC(=O)c3ccc(C(C)(C)C)cc3)[nH]c(=O)c2c1C	ALDH1A1 block 8.91µM
O=C(/C(=C/O)N=Nc1cccc(C(F)(F)F)c1)c1ccccc1	ALDH1A1 block 7.5µM, G9a inh 45µM, LMNA splice mod inconclusive
Cn1c(=O)c2cc(C(=O)NCCCN3CCN(c4ccccc4F)CC3)sc2c2ccccc21	none (no result: ALDH1A1 block, LMNA splice mod, Sfp inh, KDM4E inh)
O=C(Cc1cc2ccccc2o1)NCc1ccc(F)cc1	none (no result: ALDH1A1 block, LMNA splice mod, KDM4E inh)
CC(C)NC(=O)Cn1c(=O)nc(-c2ccccc2)c2ccccc21	LMNA splice mod inconclusive (no result: ALDH1A1 block, Sfp inh, KDM4E inh)
CC1CCC/C(=C\Nc2ccc(C(=O)O)cc2)C1=O (stereo not given)	ALDH1A1 block 14.1µM, G9a inh inconclusive (no result: LMNA splice mod)
Cc1cccn2c(=O)cc(COc3ccc(NC(=O)c4cccc(F)c4)cc3)nc12	none (no result: ALDH1A1 block, Sfp inh, KDM4E inh)
COc1ccc(-c2nc(O)c3cnccn23)cc1	G9a inh inconclusive, KDM4E inh inconclusive
Cc1ccc(S(=O)(=O)c2[nH]c(-c3ccccc3)nc2SCC(N)=O)cc1	none (no result: ALDH1A1 block, Sfp inh, KDM4E inh)
COC(=O)c1ccccc1CSc1nsc(C)c1C#N	G9a inh 16µM, Sfp inh 50µM (no result: ALDH1A1 block, LMNA splice mod, KDM4E inh)
CN(C)CCOc1cccc(Cl)c1	G9a inh 8.9µM, KDM4E inh 22µM
CC(C)CCN(C(=O)c1ccc(N2CCCC2=O)cc1)c1c(N)n(Cc2ccccc2)c(=O)[nH]c1=O	none (no result: ALDH1A1 block, miR-21 act, LMNA splice mod, Sfp inh, KDM4E inh)
CCOc1ccc(N2C(=O)CC(N3CCN(C(=O)CN4CCCC4)CC3)C2=O)cc1 (stereo not given)	ALDH1A1 block 15.8µM, G9a inh inconclusive
CC(=O)c1ccc(NC(=O)c2noc3c2CSc2ccccc2-3)cc1	none (no result: ALDH1A1 block, LMNA splice mod, Sfp inh, KDM4E inh)
CC(C)CNC(=O)c1ccc2c(c1)C(=O)N(C1CCCCC1)C2=O	none (no result: ALDH1A1 block, LMNA splice mod, KDM4E inh)
COc1cccc(N2CCN(c3nc4ccc(C(=O)c5ccccc5)cc4n4c(C)nnc34)CC2)c1	none (no result: ALDH1A1 block, LMNA splice mod, Sfp inh, KDM4E inh)
Cn1c(=S)[nH]c(=O)c2ncc(=O)[nH]c21	G9a inh inconclusive, Sfp inh 71µM (no result: LMNA splice mod)
O=C(COC(=O)c1ccc([N+](=O)[O-])s1)Nc1ccccc1	ALDH1A1 block inconclusive
NC(=O)C1CCN(C(=O)CN2CCCc3ccccc32)CC1	ALDH1A1 block 20µM, KDM4E inh inconclusive
Cc1cc(N=Nc2ccccc2)c(NCC(O)C(O)C(O)CO)cc1C (stereo not given)	G9a inh 20µM, LMNA splice mod inconclusive
CCC(C)Sc1cccc(-c2nc3cc(C)ccn3c2NCc2ccccc2)c1 (stereo not given)	none (no result: ALDH1A1 block, miR-21 act, LMNA splice mod, Sfp inh, KDM4E inh)
O=C(CCS(=O)(=O)c1ccccc1)Nc1nc(-c2cccs2)cs1	G9a inh 50.1µM, LMNA splice mod inconclusive
Cn1c(=O)[nH]c(=O)c2c1nc(N/N=C/C(Br)=C/c1ccccc1)n2CCO	Sfp inh 56µM (no result: ALDH1A1 block, G9a inh, LMNA splice mod)
Cc1snc(SCC(=O)c2ccc(Cl)cc2)c1C#N	ALDH1A1 block 20µM, G9a inh 20µM, Sfp inh 28µM, KDM4E inh inconclusive
O=C(N[C@H]1CCCc2ccccc21)O[C@@H]1C(=O)c2cc(Br)ccc2O[C@H]1c1ccc2c(c1)OCO2	ALDH1A1 block inconclusive (no result: miR-21 act, G9a inh, LMNA splice mod)
O=C(CSc1ccc2nnc(-c3ccc(Cl)cc3)n2n1)N1CCc2ccccc21	ALDH1A1 block inconclusive, G9a inh 7.94µM
CCOC(=O)C1(C)NC(c2ccccc2F)C2C(=O)N(CC)C(=O)C21 (stereo not given)	none
Oc1nc(-c2ccc(Br)cc2)n2ccncc12	Sfp inh 56.2µM (no result: G9a inh, LMNA splice mod)
Fc1ccc(-c2nnc(CSc3nnc4ccccn34)o2)cc1	none
O=C(N[C@@]1(C(=O)O)C[C@@H]1c1ccccc1)c1ccccc1	none (no result: miR-21 act, G9a inh, LMNA splice mod, Sfp inh, KDM4E inh)
c1ccc(CN2CCC(Nc3nc(-c4cccs4)nc4ccccc34)CC2)cc1	G9a inh 35.5µM, LMNA splice mod inconclusive, Sfp inh 79.4µM, KDM4E inh inconclusive

Source: PubChem (National Center for Advancing Translational Sciences (NCATS))
